These results are taken from PubChem BioAssay (Tox21).

Values without a mark were called inactive. Records with an inconclusive call do not appear. Activity calls are given as the source filed them. Calls follow the shape of the dose curve; as a rule, active = well fitted curve in the direction sought with a large enough effect in the repeat runs; inconclusive = weak or mixed curves; inactive = no such curve, though single readings can be large; an effect the other way counts as inactive or inconclusive.

A short description of test [1]: A CellTox Green Cytotoxicity Assay to monitor cytotoxicity in HEK293 cells - 32 hour (AID 1224881). Also: nearly all actives have a fitted effect of over 40% in size. Also: potency is read from the fitted curve at half-maximal effect. The method in brief: (§1)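 Nonlytic real-time cytotoxicity: HEK293 + CellTox Green reagent plated, 5 h preincubation, pintool compound addition (23 nL in DMSO), 37 C for 40 h, fluorescence measured at successive time points.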
Test [2] in a line: A CellTox Green Cytotoxicity Assay to monitor cytotoxicity in HepG2 cells - 0 hour (AID 1224882). Also: nearly all actives have a fitted effect of over 35% in size. Also: potency is read from the fitted curve at half-maximal effect. The method in brief:
(§2)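 Read-out is fluorescence of a cyanine dye excluded from live cells that stains DNA of dead HepG2 cells, with signal proportional to cytotoxicity. Plates were read at 0, 8, 16, 24, 32 and 40 h after compound addition.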

Test [3] is described as follows: A CellTox Green Cytotoxicity Assay to monitor cytotoxicity in HEK293 cells - 8 hour (AID 1224884). Also: nearly all actives have a fitted effect of over 35% in size. Also: potency is read from the fitted curve at half-maximal effect. The method, boiled down:
as §1

Test [4] in a line: qHTS RealTime-Glo MT Cell Viability Assay in HepG2 cells - 16 hour (AID 1224885). Also: nearly all actives have a fitted effect of over 50% in size. The method, boiled down:
(§3)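 HepG2 cells (600/well) were dispensed with RealTime-Glo reagents, incubated 5 h at 37 °C, then treated with compounds in DMSO for up to 40 h. Nonlytic NanoLuc luminescence reflecting viable cells was read at each stated time point.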
(Quantitative high-throughput screening tests each substance at several concentrations.)

Test [5] is described as follows: qHTS RealTime-Glo MT Cell Viability Assay in HEK293 cells - 8 hour (AID 1224887). Also: nearly all actives have a fitted effect of over 50% in size. Also: potency is read from the fitted curve at half-maximal effect. The method, boiled down:
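Cells were seeded together with NanoLuc luciferase and a prosubstrate that viable cells reduce to a luciferase substrate. After a 5 h incubation at 37 C/5% CO2, compounds were added and luminescence was measured repeatedly during 40 h of treatment.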

The nature of test [6]: A CellTox Green Cytotoxicity Assay to monitor cytotoxicity in HEK293 cells - 16 hour (AID 1224888). Also: nearly all actives have a fitted effect of over 35% in size. Also: potency is read from the fitted curve at half-maximal effect. The method in brief: as §1
Test [7] in a line: qHTS RealTime-Glo MT Cell Viability Assay in HepG2 cells - 0 hour (AID 1224889). Also: nearly all actives have a fitted effect of over 50% in size. The method in brief:
as §3

Test [8] is described as follows: A CellTox Green Cytotoxicity Assay to monitor cytotoxicity in HepG2 cells - 8 hour (AID 1224890). Also: nearly all actives have a fitted effect of over 45% in size. Also: potency is read from the fitted curve at half-maximal effect. The method in brief:
as §2

The nature of test [9]: A CellTox Green Cytotoxicity Assay to monitor cytotoxicity in HepG2 cells - 32 hour (AID 1224883). Also: nearly all actives have a fitted effect of over 50% in size. Also: potency is read from the fitted curve at half-maximal effect. The method, boiled down:
as §2

Test [10] can be described thus: qHTS RealTime-Glo MT Cell Viability Assay in HEK293 cells - 24 hour (AID 1224886). Also: nearly all actives have a fitted effect of over 50% in size. Also: potency is read from the fitted curve at half-maximal effect. The method in brief: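 HEK293 cells seeded with NanoLuc/prosubstrate reagent, rested 5 h at 37 C, then dosed and kept at 37 C up to 40 h. Nonlytic real-time luminescence from viable cells read at 0, 8, 16, 24, 32 and 40 h.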

Consider `CC(C)=CCN1CC[C@@]2(C)c3cc(O)ccc3C[C@@H]1[C@@H]2C`, for which the Potency result in test [1], in [2], in [3], in test [4], in test [5] and in [6] was “inactive” each time. Further, the Potency entry in test [7] and in test [8] was “inactive” throughout.

For `[O-][Cl+3]([O-])([O-])O`, the Potency result in [2], in test [9], in [3], in test [4], in [10] and in [5] was “inactive” in each case. Moreover, the Potency entry in test [6], in test [7] and in test [8] was “inactive” in each case.

Take `O.O.O.O=C([O-])[C@H]([O-])[C@@H]([O-])C(=O)[O-].O=C([O-])[C@H]([O-])[C@@H]([O-])C(=O)[O-].[K+].[K+].[Sb+3].[Sb+3]`: the Potency result in [1], in test [2], in [5], in [6], in test [7] and in test [8] was “inactive” throughout.

On to `ClC1=C(Cl)[C@]2(Cl)[C@@H]3[C@H]4C[C@H]([C@@H]5O[C@H]45)[C@@H]3[C@@]1(Cl)C2(Cl)Cl`, for which the Potency result in test [2], in test [9], in test [3], in test [4], in test [10] and in [5] was “inactive” throughout. Also, the Potency result in test [6], in [7] and in test [8] was “inactive” throughout.

On to `CC(C)Br`, for which the Potency result in [1], in test [2], in test [3], in test [4], in [10] and in test [6] was “inactive” in each case. Besides, in [8], the Potency result is “inactive”.

On to `CC(=O)C(Cl)C(=O)N(C)C` (stereo unspecified), for which the Potency result in test [2], in [9], in [3], in test [4], in test [10] and in test [5] was “inactive” throughout. The Potency entry in test [6], in test [7] and in test [8] was “inactive” in each case.

Take `CC[C@]1(O)CC[C@H]2[C@@H]3CCC4=CCCC[C@@H]4[C@H]3CC[C@@]21C`: the Potency entry in test [1], in test [2], in test [3], in test [4], in [5] and in test [6] was “inactive” throughout. Besides, the Potency result in [7] and in test [8] was “inactive” in each case.

As for `COP(=S)(NC(C)C)Oc1ccc(C)cc1[N+](=O)[O-]` (stereo unspecified), the Potency result in [2], in [9], in [3], in [4], in [10] and in test [5] was “inactive” in each case. In addition, the Potency entry in [6], in test [7] and in test [8] was “inactive” in each case.

`CN1CCc2cc3c(cc2C1O)OCO3` (stereo unspecified): the Potency entry in test [2], in [9], in test [3], in [4], in test [10] and in test [5] was “inactive” in each case. Also, the Potency result in test [6], in test [7] and in test [8] was “inactive” in each case.

With `[C-]1=CC=CC1.[Cl][Zr+2][Cl].c1cc[cH-]c1`, the Potency entry in test [1], in test [2], in test [3], in test [6], in test [7] and in test [8] was “inactive” in each case.

`COP(=O)(OC)O/C(=C\Cl)c1cc(Cl)c(Cl)cc1Cl`: the Potency entry in test [1], in test [2], in test [3], in test [10], in [5] and in [6] was “inactive” in each case. Further, the Potency entry in [8] is “inactive”.

In the case of `Nc1nc(N)c(N)c(N)n1`, the Potency in test [2] was 49.2 µM (active); in test [9] it was 55.2 µM (active); in test [3] it was 49.2 µM (active); in test [6], 55.2 µM (active); in [8] it was 49.2 µM (active). For the same compound, the Potency entry in test [4], in test [10], in [5] and in [7] was “inactive” in each case.

`Cc1cccc(Cc2cnc[nH]2)c1C`: the Potency result in test [1], in [3], in test [4], in test [10], in test [5] and in test [6] was “inactive” throughout. Also, in [7], the Potency entry is “inactive”.

Consider `CCC1COC(Cn2cncn2)(c2ccc(Cl)cc2Cl)O1` (stereo unspecified), for which the Potency result in test [1], in [2], in [3], in test [4], in [5] and in [6] was “inactive” each time. Moreover, the Potency result in [7] and in [8] was “inactive” throughout.

Consider `CN1[C@@H]2CC[C@H]1CC(O)C2` (stereo partly specified), for which the Potency entry in test [2], in test [9], in test [3], in [4], in [10] and in test [5] was “inactive” each time. Further, the Potency result in [6], in test [7] and in test [8] was “inactive” each time.

As for `CCCN`, the Potency entry in test [2], in test [9], in test [3], in test [4], in test [10] and in test [5] was “inactive” throughout. Besides, the Potency entry in test [6], in test [7] and in [8] was “inactive” in each case.

Regarding `CCO/N=C(\CC)C1=C(O)CC(c2c(C)cc(C)cc2C)CC1=O` (stereo unspecified), the Potency entry in test [1], in test [2], in test [3], in test [4] and in [6] was “inactive” in each case.

On to `CC(C)=CC1C(C(=O)OC(C#N)c2cccc(Oc3ccccc3)c2)C1(C)C` (stereo unspecified), for which the Potency entry in [2], in [9], in test [3], in test [4], in [10] and in [5] was “inactive” throughout. Further, the Potency entry in test [6], in [7] and in test [8] was “inactive” each time.

Turning to `CCCCC(CC)COC(=O)c1ccccc1C(=O)OCC(CC)CCCC` (stereo unspecified), the Potency entry in test [1], in test [2], in test [4], in [10], in [5] and in test [6] was “inactive” in each case. For the same compound, the Potency entry in [7] and in test [8] was “inactive” throughout.

On to `S=C=NCCc1ccccc1`, for which the Potency in test [1] and in test [10] was 49.1 µM (active) in each case. Also, the Potency entry in [2], in test [3], in [4], in test [6], in test [7] and in test [8] was “inactive” in each case.

Turning to `CC(=O)[O][Sn]([c]1ccccc1)([c]1ccccc1)[c]1ccccc1`, the Potency in test [1] is 0.219 µM (active); in [3], 0.347 µM (active); in test [10] it was 0.0436 µM (active); in [5] it was 123 nM (active); in [6] it was 0.347 µM (active); in [8], 13.8 µM (active). Further, the Potency result in [2] is “inactive”.

`N#Cc1c[nH]cc1-c1cccc2c1OC(F)(F)O2`: the Potency entry in test [1], in test [2], in [3], in test [4], in [6] and in [7] was “inactive” throughout. Besides, the Potency entry in test [8] was “inactive”.

Take `CC(C)N(C(=O)CCl)c1ccccc1`: the Potency result in test [1], in test [2], in test [3], in test [5], in test [6] and in test [7] was “inactive” each time. Also, the Potency entry in test [8] is “inactive”. Moreover, the Potency in [10] was 49 µM (active).

As for `COC(=O)c1cc(Oc2ccc(Cl)cc2Cl)ccc1[N+](=O)[O-]`, the Potency result in test [1], in test [2], in test [3], in test [4], in test [6] and in test [7] was “inactive” throughout. Moreover, the Potency entry in [8] was “inactive”.

For the compound `C[C@]12Cc3cn[nH]c3C[C@@H]1CC[C@@H]1[C@@H]2CC[C@@]2(C)[C@H]1CC[C@]2(C)O`, the Potency result in [1], in [2], in [3], in test [4], in [5] and in [6] was “inactive” throughout. The Potency entry in test [7] and in [8] was “inactive” each time.
